This is part of a sample that, as a whole, favours compounds with a hit. Of some 83,000 tested, about 20% had one in any assay.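 For each line, cells grew in 96-well plates with the test compound present at a single concentration for 48 hours.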 Unmarked numbers belong to inactive results. Active and inactive are the calls of the source. The calls were made as follows: active = growth percent below 10; inactive = the rest.

In this assay the test system is HL-60(TB) leukemia. Nature of the assay: NCI-60 one-dose screen, 48 h (100 = growth as untreated, 0 = no growth, -100 = all killed). Conditions: 10 µM unless noted.
In the case of `CCN(CC)CCOc1ccc(/C(=C(\C)c2ccc(OC)c(F)c2)c2ccc(Cl)cc2)cc1`, the growth was 68.6%. The same measure for `COc1cc(-c2csc(NC(=O)Nc3cc(Cl)cc(Cl)c3)n2)cc(OC)c1OC`: 34.9%. Under `O=C1COCCN1c1ccc(NCc2cn(C(=O)c3ccc(Cl)cc3)c3ccccc23)cc1` stands 90.6%. Under `CCCC[N+]1(C)CCN=C1Cc1ccccc1` (configuration not stated) stands 88.9%; under `CN(C)CCCNc1c2ccccc2nc2ccccc12`, 72.8%; under `Cn1cc(C(=O)c2nc(-c3cn(C)c4ccc(F)cc34)no2)c2cc(F)ccc21`, 93.3%. As for `O=C(c1ccccc1)c1ccco1`, the growth was 86.1%.

With `COc1ccc(/C(=C\c2cc(OC)c(OC)c(OC)c2)C(=O)N2CCNCC2)cc1`, the growth was 98%.

Regarding `O=C1c2cc3c(cc2-c2c1c1cc(F)c(F)cc1c(=O)n2C[C@H](O)CO)OCO3`, the growth was -16.4% (active). Under `COc1ccc2c(c1)/C(=C\c1sc(=S)[nH]c1O)C(C(=O)O)=N2` stands 101%; under `O=[N+]([O-])c1ccc(N=Nc2c(NNc3ccc([N+](=O)[O-])cn3)cc(S(=O)(=O)O)c3ccccc23)nc1`, 94.9%. Under `O=C1CSC(c2ccc(O)cc2)N1c1nnc(Cn2cnnc2)o1` (configuration not stated) stands 59.1%; under `O=[N+]([O-])c1ccc(O)cc1Br`, 99.9%; under `CCOc1ccccc1CN1CCc2nc3cc(C(C)(C)C)[nH]n3c(=O)c2C1`, 99.4%.

For the molecule `CCOc1ccc(/C=C/C(=O)c2cccc(OCCCOc3cccc(C(=O)/C=C/c4ccc(OCC)cc4)c3)c2)cc1`, the growth is 56%. Under `COc1cc(-c2nccc3[nH]c(-c4cccc5[nH]ccc45)nc23)cc(OC)c1OC` stands -41.1% (active); under `CC(=O)c1c(C)[nH]c(-c2nc3ccc(N4CCN(C)CC4)cc3[nH]2)c1-c1ccc(N(C)C)cc1`, -17.3% (active). In the case of `CCCCCCCCCCOC(c1ccccc1)c1ccccc1`, the growth was 81.4%. Under `O=C(Nc1ccc(F)cc1F)c1cc(I)ccc1O` stands -34.5% (active). The same measure for `Cc1ccc2c(n1)C(=O)C(Cl)=C(Nc1ccc(N3CCN(C)CC3)cc1)C2=O`: -46.7% (active). For the molecule `CCCC(F)C(=O)O` (configuration not stated), the growth was 97.3%. The same measure for `CCN(CC)CCNC(=O)c1ccc(-c2nc3ccc4[nH]ncc4c3c3c2CCCC3)cc1`: 67.9%; for `COc1ccc(Cn2c(Br)c3c(c2-c2cc(OC)c(OC)c(OC)c2)CCc2sc(NC(=O)c4ccc(OC)cc4)nc2-3)cc1`: 56.4%; for `COc1ccc(C(=O)/C=C/c2cccc(Nc3ccnc4cc(Cl)ccc34)c2)cc1`: 51.7%. On to `O=C(O)CCCCCCCCCCN1C(=O)/C(=C2/C(=O)N(CC(=O)O)c3ccc(Br)cc32)SC1=S`, for which the growth is 9.25% (active).

With `COc1cc(C2CC(=O)Nc3c2c(C)nn3-c2nc3ccccc3[nH]2)c(OC)c2c1OCO2` (configuration not stated), the growth is 26.2%. Under `O=c1cc(C2NCCc3c2[nH]c2ccccc32)c2c(ccc3ccccc32)o1` (configuration not stated) stands 48.5%. The same measure for `Cn1ccc2c1CC1CN(Cc3ccco3)C(=O)C1C2C(=O)O` (configuration not stated): 98.8%; for `CCCCCCCCCCCCCCCCNCCC[C@@H](C)[C@H]1CC[C@H]2[C@@H]3[C@H](OCCCN)C[C@@H]4C[C@H](OCCCN)CC[C@]4(C)[C@H]3C[C@H](OCCCN)[C@]12C`: 4.5% (active); for `Cc1ccc(-c2nc([P+](c3ccccc3)(c3ccccc3)c3ccccc3)c(Nc3ccccc3)o2)cc1`: -48.4% (active). The same measure for `COc1ncc(-c2ccc3nc(N)n(-c4ccccc4C(F)(F)F)c(=O)c3c2)cc1S(=O)(=O)Nc1ccc(F)cc1F`: 19.9%. In the case of `O=C1N=C(c2c(-c3[nH]c(=O)c4ccc(Br)cc4c3O)c(O)c3ccccc3c2O)C(=O)c2cc(Br)ccc21`, the growth was 45.6%. Under `Clc1ccc2c(NCCN3CCN(c4ccnc(N5CCCC5)n4)CC3)ccnc2c1` stands 37.4%.

Regarding `COc1cc(N)c2ncccc2c1Cl`, the growth is 85.6%. The same measure for `N#Cc1ccc(/C=C/c2cn(-c3ccccc3)nc2-c2cccc([N+](=O)[O-])c2)cc1`: 82.4%; for `CC1(C)CC(=O)C2=C(C1)OC1=C(C(=O)CC(C)(C)C1)C2c1ccc(OCc2cn(-c3ccc(F)cc3F)nn2)cc1`: 42.2%; for `Cc1ccc(-c2nc3ccccc3c(=O)n2/N=C/c2cccc3ccccc23)cc1`: 85.1%.
